Results as given in article PMC4336329 (PLoS ONE, 2015).
Out of some 310,000 compounds screened, about 14,000 (4.5%) showed an effect of 50% or more. The effect is printed as a negative number. The sample as a whole holds a higher share of strong results than the screen did.

Biological target: human ether-à-go-go-related gene (hERG) potassium channel (human, UniProt Q12809)
Assay: primary screen, population patch clamp on CHO cells stably expressing hERG; higher = less effect of the substance
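Note: peak tail current of the secondary pulse compared with the same well before compound.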

Sequence of human ether-à-go-go-related gene (hERG) potassium channel (Q12809 whole entry, looked up): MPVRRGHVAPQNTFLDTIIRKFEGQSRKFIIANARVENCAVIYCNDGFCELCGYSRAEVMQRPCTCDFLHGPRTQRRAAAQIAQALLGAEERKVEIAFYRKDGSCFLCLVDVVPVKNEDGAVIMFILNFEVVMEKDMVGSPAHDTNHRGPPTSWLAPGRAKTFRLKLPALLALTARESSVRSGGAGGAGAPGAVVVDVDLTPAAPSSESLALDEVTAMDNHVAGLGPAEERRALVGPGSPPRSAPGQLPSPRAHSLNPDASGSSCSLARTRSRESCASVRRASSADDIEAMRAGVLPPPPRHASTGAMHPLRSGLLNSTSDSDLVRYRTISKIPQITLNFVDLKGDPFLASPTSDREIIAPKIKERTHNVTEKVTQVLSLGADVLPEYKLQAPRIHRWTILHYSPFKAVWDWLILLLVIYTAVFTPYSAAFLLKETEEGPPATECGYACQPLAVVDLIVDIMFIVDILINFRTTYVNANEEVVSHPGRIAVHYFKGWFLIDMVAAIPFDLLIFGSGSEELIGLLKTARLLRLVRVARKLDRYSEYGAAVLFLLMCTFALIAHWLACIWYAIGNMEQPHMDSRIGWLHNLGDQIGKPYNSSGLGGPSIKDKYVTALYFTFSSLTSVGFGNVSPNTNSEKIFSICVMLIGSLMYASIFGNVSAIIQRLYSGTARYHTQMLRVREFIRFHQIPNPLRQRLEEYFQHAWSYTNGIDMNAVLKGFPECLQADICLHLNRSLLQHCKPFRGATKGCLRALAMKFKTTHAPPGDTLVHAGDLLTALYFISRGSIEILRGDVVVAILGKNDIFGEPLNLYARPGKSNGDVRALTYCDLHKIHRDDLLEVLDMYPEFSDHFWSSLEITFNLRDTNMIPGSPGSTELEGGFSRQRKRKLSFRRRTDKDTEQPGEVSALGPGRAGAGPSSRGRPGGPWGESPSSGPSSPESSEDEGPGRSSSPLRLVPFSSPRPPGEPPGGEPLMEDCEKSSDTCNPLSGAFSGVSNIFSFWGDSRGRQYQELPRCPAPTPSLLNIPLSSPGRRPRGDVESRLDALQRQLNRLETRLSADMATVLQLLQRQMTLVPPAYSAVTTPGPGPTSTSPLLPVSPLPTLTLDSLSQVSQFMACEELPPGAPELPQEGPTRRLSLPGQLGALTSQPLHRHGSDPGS

Row | Structure (SMILES) | hERG current change (%, negative = inhibition) at 10uM
1 | O=C(Nc1nnc(-c2ccco2)s1)c1ccccc1 | 8.26%
2 | CN(c1ccc(OCC(=O)O)cc1)S(=O)(=O)c1ccc2ccccc2c1 | 16.1%
3 | COc1cc(C(=O)NCC(=O)OCC(=O)N2CCc3ccccc32)cc(OC)c1OC | 3.43%
4 | COc1cc(C(=O)N(Cc2ccc(C)o2)C2CCS(=O)(=O)C2)cc(OC)c1OC (stereo not drawn) | 14.4%
5 | CCn1ccnc1CN(C)C(=O)C1CCC(=O)N(CCc2cccc(F)c2)C1 (stereo not drawn) | -50.7%
6 | C=CCSc1nnc(-c2ccccc2N=Cc2c(C)[nH]n(-c3ccccc3)c2=O)c(=O)[nH]1 | -26.5%
7 | O=C(O)C1CC(=O)N(c2ccc(OCc3ccc(Br)cc3)cc2)C1 (stereo not drawn) | 6.71%
8 | COc1cccc(O)c1CN1CCCC(C(=O)c2sccc2C)C1 (stereo not drawn) | -45.9%
9 | Cc1ccc(-c2noc(C3CCCCC3)n2)cc1 | 16.1%
10 | COCCCNC(=O)CSc1nc2cc(C(=O)NCCOC)ccc2c(=O)n1Cc1ccc2c(c1)OCO2 | -4.37%
11 | COc1cc(NS(=O)(=O)c2ccc(N)cc2)nc(OC)n1 | 9.57%
12 | CCOC(=O)C1=C(SCC(=O)Nc2ccccc2)NC(=O)C(C#N)C12CCCCC2 (stereo not drawn) | -5.43%
13 | Cc1cccc(-n2c(Cc3ccccc3)nnc2SCc2ccc([N+](=O)[O-])cc2)c1 | -37.6%
14 | COc1ccc(Nc2cc(C(=O)NCc3ccccn3)c3ccccc3n2)c(OC)c1 | 8.79%
15 | C/C(=N\N1CCN(Cc2ccccc2Cl)CC1)c1ccc(F)cc1 | 2.05%
16 | O=C(CCN1C(=O)C2C3CCC(C3)C2C1=O)OCC(=O)c1ccc(Cl)cc1 (stereo not drawn) | -53.2%
17 | O=Cc1cn(Cc2ccc(Br)cc2)c2ccccc12 | 15%
18 | COc1ccc(N2C(=NC(=O)c3ccccc3)SC3CS(=O)(=O)CC32)cc1 (stereo not drawn) | 5.27%
19 | COc1ccccc1Nc1nc(N)nc(CN2CCN(c3ccccc3F)CC2)n1 | -35.9%
20 | NNC(=O)CSCc1ccc(Cl)cc1Cl | -2%
21 | COc1ccc(C(CNC(=O)c2oc3cc(C)c(Cl)cc3c2C)N2CCCCC2)cc1 (stereo not drawn) | 16.3%

Row | Structure (SMILES) | hERG current change (%, negative = inhibition) at 10uM
22 | O=C(Nc1ccc(Cl)cc1)N1CCN(c2ncccn2)CC1 | -13.2%
23 | Cc1nc(-c2ccccc2)sc1C1(C)CC(c2ccc(C#N)cc2)=NO1 (stereo not drawn) | -3.07%
24 | Clc1nc2sccn2c1/C=N/n1cnc2ccccc21 | -10%
25 | Fc1ccc(-c2nnc(Cc3ccc(Cl)cc3)o2)cc1 | -16.7%
26 | O=C(NCc1ccon1)C1CCC(=O)N(CCc2ccc(Cl)cc2)C1 (stereo not drawn) | -37.2%
27 | CCC(=O)c1ccc(OCC(O)CN2CCN(c3cccc(C(F)(F)F)c3)CC2)cc1 (stereo not drawn) | -55.2%
28 | CC1CCCCN1CC(O)COCCC12CC3CC(CC(C3)C1)C2.Cl (stereo not drawn) | -63.6%
29 | O=C(C1CCN(S(=O)(=O)c2ccc(F)cc2)CC1)N1CCOCC1 | 15.3%
30 | O=C(O)/C=C/C(=O)NC1CC1 | 41.9%
31 | O=C(O)c1ccc(NC(=O)c2cccs2)cc1 | 10.1%
32 | COc1ccc([N+](=O)[O-])cc1NC(=O)Nc1ccccc1 | 10.3%
33 | COC(=O)C1=C(C(=O)OC)SC2(S1)C(C(=O)OC)=C(C(=O)OC)SC1=C2c2cccc(C)c2NC1(C)C | -51.6%
34 | C[n+]1c2n(c3ccccc31)N=C(c1ccc(Br)cc1)CS2.[Br-] | -69.5%
35 | Cc1ccc(SC/C(O)=C(\C#N)c2nc3ccccc3s2)cc1 | 29.9%
36 | Cc1csc(NC(=O)c2sccc2C)n1 | 12.7%
37 | O=S(=O)(c1ccccc1C(F)(F)F)N1CCC(n2cnc3ccccc32)CC1 | -60.5%
38 | COc1ccc(CN2CCN(c3ccc(F)cc3)CC2)c(OC)c1OC | -70.2%
39 | O=S(=O)(Cc1ccccc1)N1CCn2c(nc3ccccc32)C1 | 9.91%
40 | COc1ccc(NC(=S)N(CCCN2CCCC2)Cc2cccs2)cc1 | -48%
41 | Cc1cc(-c2cccs2)c2c(n1)sc1c(=O)[nH]c(=O)[nH]c12 | 5.3%
42 | O=C(c1cc(F)ccc1F)C1CCCN(Cc2ccc3nonc3c2)C1 (stereo not drawn) | -12%

Row | Structure (SMILES) | hERG current change (%, negative = inhibition) at 10uM
43 | Cc1cc(C)c(NC(=O)Nc2ccccc2)c(C)n1 | 23.4%
44 | O=S(=O)(Cc1cccc(F)c1)c1c[nH]c2ccccc12 | 8.65%
45 | CCOc1ccc(-n2ccnc(SCC(=O)Nc3ccc(OC)cc3OC)c2=O)cc1 | 9.58%
46 | CCOc1ccc(-c2nc(C#N)c(NCC(C)C)o2)cc1 | 7.61%
47 | CCNC(=O)c1cc2c(=O)n3cccc(C)c3nc2n(CCc2ccccc2)c1=N | -80.3%
48 | Cc1cc(=O)oc2cc(OCC(=O)c3ccccc3)ccc12 | 10.9%
49 | CCOCCCNC(=O)CCC(=O)NNc1nc2ccccc2c2nc(-c3ccccc3)nn12 | -47.5%
50 | Cc1cc(Cl)c(S(=O)(=O)N2CCN(c3ccccn3)CC2)cc1OCC(N)=O | 17.6%
51 | CCCCNC(=O)c1cc2c(=O)n3cccc(C)c3nc2n(Cc2ccncc2)c1=N | -75.1%
52 | COc1ccc(C(=O)NCC(=O)OCC(=O)Nc2cccc(S(=O)(=O)N3CCCC3)c2)cc1 | -15.8%
53 | CCc1c(C)sc(NC(=O)Cc2ccccc2OC)c1C(=O)N1CCOCC1 | -16.4%
54 | c1ccc(CNc2c3ccccc3nc3ccccc23)cc1 | -77.1%
55 | NS(=O)(=O)c1cccc(NC(=O)CSc2nnc(C3CC3)n2C2CC2)c1 | 8.95%
56 | Cc1ccc(C)c(NC(=S)NC(C)C(c2cccs2)N2CCOCC2)c1 (stereo not drawn) | 8.4%
57 | CN1CCN(c2nc(-c3ccc(Cl)s3)cs2)CC1 | -3.91%
58 | O=C(c1cccc([N+](=O)[O-])c1)n1nc(-c2ccccc2)nc1NCc1ccccc1 | 9.75%
59 | Cc1c(NC(=O)CN2C(=O)c3ccc([N+](=O)[O-])cc3C2=O)c(=O)n(-c2ccccc2)n1C | 8.89%
60 | O=C(Nc1ccc(Cl)cc1)N1CCC(CO)(Cc2ccccc2)CC1 | -46.6%
61 | COc1ccc(CC(=O)NCc2nnc(SCc3ccc(C)cc3)n2C)cc1 | 5.49%
62 | O=C(NC1CCN(CCc2c[nH]c3ccccc23)CC1)c1ccccc1 | -71.7%
63 | COc1ccc(S(=O)(=O)N2CCCC(C(=O)NCC3CCCO3)C2)cc1OC (stereo not drawn) | 11%
